Records with an inconclusive call do not appear. Activity calls are given as the source filed them. Calls follow the shape of the dose curve; as a rule, active = well fitted inhibition curve with a large enough effect; inconclusive = small, poorly fitted or top-dose-only effect; inactive = flat fitted curve, though single readings scatter.
Key:
Assay in all cases: qHTS profiling for inhibitors of Plasmodium falciparum proliferation (AID 504749); also: nearly all actives have a fitted effect of over 60% in size
Conditions in all cases: P. falciparum in erythrocytes, SYBR Green DNA, 72 h; series mostly up to 12.8 µM
[1] = system: 3D7
Method in brief: (§1)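 SYBR Green fluorescence of parasite DNA, read after lysis and overnight dark incubation, measured growth over 72 h in erythrocyte culture at 0.3% parasitemia and 2.5% hematocrit. Data normalised to DMSO and 0.29 uM artemisinin, with plate-drift correction.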

[2] = system: AS120
Method in brief: as §1

[3] = system: ATS95
Method in brief: as §1

[4] = system: CP185
Method in brief: as §1

[5] = system: CP191
Method in brief: as §1

[6] = system: CP192
Method in brief: as §1

[7] = system: CP217
Method in brief: as §1

[8] = system: CP247
Method in brief: as §1

[9] = system: CP252
Method in brief: as §1

[10] = system: CP256
Method in brief: as §1

[11] = system: CP262
Method in brief: as §1

[12] = system: CP266
Method in brief: as §1

[13] = system: CP291
Method in brief: as §1

[14] = system: CP305
Method in brief: as §1

[15] = system: CP315
Method in brief: as §1

[16] = system: CP325
Method in brief: as §1

[17] = system: CP329
Method in brief: as §1

[18] = system: HB3
Method in brief: as §1

[19] = system: N140
Method in brief: as §1

[20] = system: TAB113
Method in brief: as §1

Measured: Potency
Potency is read from the fitted curve at half-maximal effect.

COc1ccccc1OC[C@H](O)CO
inactive: [1] | [2] | [3] | [4] | [5] | [6] | [7] | [8] | [9] | [10] | [11] | [12] | [13] | [14] | [15] | [16] | [17] | [18] | [19] | [20]

CCC(=O)OCC(=O)[C@@]1(OC(=O)CC)[C@H](C)C[C@@H]2[C@@H]3[C@H]([C@@H](O)C[C@@]21C)[C@]1(C)C=CC(=O)C=C1C[C@@H]3Cl
active: [18] 3.55 µM
inactive: [4] | [6] | [9] | [11] | [12] | [15] | [17]

CC1=C(C(=O)O)N2C(=O)[C@@H](NC(=O)[C@@H](N)c3ccc(O)cc3)[C@@H]2SC1
inactive: [1] | [2] | [3] | [4] | [5] | [6] | [7] | [8] | [9] | [10] | [11] | [12] | [13] | [14] | [15] | [16] | [17] | [18] | [19] | [20]

C[C@H](O)Cn1cnc2c1c(=O)n(C)c(=O)n2C
inactive: [1] | [2] | [3] | [4] | [5] | [6] | [7] | [8] | [9] | [10] | [11] | [12] | [13] | [14] | [15] | [16] | [17] | [18] | [19] | [20]

CCOC(=O)O[C@@H](C)OC(=O)[C@@H]1N2C(=O)[C@@H](NC(=O)[C@@H](N)c3ccccc3)[C@H]2SC1(C)C
inactive: [1] | [2] | [3] | [4] | [5] | [7] | [8] | [9] | [10] | [11] | [12] | [13] | [14] | [15] | [16] | [17] | [18] | [19] | [20]

C[C@H]1CC[C@]2(OC1)O[C@@H]1C[C@@H]3[C@@H]4CC[C@H]5C[C@@H](O)CC[C@]5(C)[C@@H]4CC(=O)[C@@]3(C)[C@H]1[C@@H]2C
inactive: [1] | [2] | [3] | [4] | [5] | [6] | [7] | [8] | [9] | [10] | [11] | [12] | [13] | [14] | [15] | [16] | [17] | [18] | [19] | [20]

CCN[C@@H]1C[C@H](N)[C@H](O[C@H]2OC(CN)=CC[C@H]2N)[C@@H](O)[C@H]1O[C@H]1OC[C@@](C)(O)[C@@H](NC)[C@@H]1O
inactive: [1] | [2] | [3] | [4] | [5] | [6] | [7] | [8] | [9] | [10] | [11] | [12] | [13] | [14] | [15] | [16] | [17] | [18] | [19] | [20]

CC(C)(C)NC(=O)[C@@H]1CC[C@@H]2[C@@H]3CC[C@@H]4NC(=O)C=C[C@@]4(C)[C@H]3CC[C@]21C
inactive: [1] | [2] | [3] | [4] | [5] | [6] | [7] | [8] | [9] | [10] | [11] | [12] | [13] | [14] | [15] | [16] | [17] | [18] | [19] | [20]

C[C@@H]1C[C@H]2[C@@H]3C[C@H](F)C4=CC(=O)C=C[C@@]4(C)[C@]3(F)[C@H](O)C[C@]2(C)[C@@]1(O)C(=O)CO
inactive: [1] | [2] | [3] | [4] | [5] | [6] | [7] | [8] | [9] | [10] | [11] | [12] | [13] | [14] | [15] | [16] | [17] | [18] | [19] | [20]

COc1c(O[C@H]2O[C@@H](CO)[C@@H](O)[C@@H](O)[C@@H]2O)cc2c(c1OC)-c1ccc(SC)c(=O)cc1[C@H](NC(C)=O)CC2
inactive: [1] | [2] | [3] | [4] | [5] | [6] | [7] | [8] | [9] | [10] | [11] | [12] | [13] | [14] | [15] | [16] | [17] | [18] | [19] | [20]

CO[C@@H]1C[C@H](O[C@H]2[C@@H](C)[C@H](O[C@@H]3O[C@@H](C)C[C@@H](N(C)C)[C@@H]3OC(C)=O)[C@H](C)C[C@]3(CO3)C(=O)[C@H](C)[C@H](OC(C)=O)[C@H](C)[C@H](C)OC(=O)[C@@H]2C)O[C@H](C)[C@@H]1OC(C)=O
inactive: [1] | [2] | [3] | [4] | [5] | [6] | [7] | [8] | [9] | [10] | [12] | [13] | [14] | [15] | [16] | [18] | [19] | [20]

COc1ccc(OC)c([C@H](O)CNC(=O)CN)c1
inactive: [1] | [2] | [3] | [4] | [5] | [6] | [7] | [8] | [9] | [10] | [11] | [12] | [13] | [14] | [15] | [16] | [17] | [18] | [19] | [20]

Source: PubChem BioAssay (NCATS)
